# The panel holds about 83,000 compounds, 20% with a hit somewhere; the sample as a whole holds those more often.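 Step 1: grow cells in 96-well plates. Step 2: add test compound at a single concentration. Step 3: incubate 48 h. Step 4: record percent growth.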 A number with no mark means an inactive call. The source made the active and inactive calls. The calls were made as follows: active = growth percent below 10; inactive = the rest.
# Test system: HL-60(TB) leukemia
# Experiment: NCI-60 one-dose screen, 48 h (100 = growth as untreated, 0 = no growth, -100 = all killed)
# Conditions: 10 µM unless noted
row,SMILES,growth
1,N#Cc1cccc(CN2CCc3ncn(Cc4ccc(Cl)cc4)c(=O)c3C2)c1,13.5%
2,Cc1cc(O)c2c(c1)C(=O)C(c1c(C)cc3c(c1O)C(=O)C=CC3=O)=CC2=O,55%
3,COc1cccc2c1[C@H](OC)[C@]13O[C@@]1(C2=O)[C@H](O)[C@H](C)[C@@](O)(C(=O)[C@@H]1O[C@H]1C)[C@@H]3O,-46.6% (active)
4,COc1ccc(/C=C/C(=O)c2nnn(-c3ccc(Br)cc3)c2C)cc1OC,47.1%
5,CNCCN(C)c1ccc(Nc2cc(NC3CC3)n3ncc(C#N)c3n2)cc1NC(C)=O,-7.57% (active)
6,O=c1c2ccccc2cc2n1CCN=C2c1ccccc1,97.8%
7,Cc1cc(-c2ccc3nc(N)sc3c2)nc2ccc3[nH]ncc3c12,25.8%
8,CCc1cccc2c3c(sc12)C(c1ccc(OC)cc1)C(C#N)=C(/N=C/c1ccc(Cl)cc1)O3 (stereo unspecified),2.87% (active)
9,CCN(CC)CCCC(C)NCC(=O)NC(c1ccc2c(c1)OCO2)c1cc(Cl)c2cccnc2c1O (stereo unspecified),7.29% (active)
10,CC1(COc2ccc3ncc(C#Cc4cncc(C(=O)Nc5cccc(C(F)(F)F)c5)c4)n3n2)COC1,39.9%
11,Cc1[nH]c(C(=O)Nc2ccc(S(=O)(=O)N3CCCCC3)cc2OCCOCCOCCOCCOCCOCCOCCOCCOCCOc2cc(S(=O)(=O)N3CCCCC3)ccc2NC(=O)c2[nH]c(C)c3c2CCCCC3=O)c2c1C(=O)CCCC2,10.7%
12,C#C[C@]1(O)CC[C@H]2[C@@H]3CC=C4c5sc(-c6cccc(F)c6)nc5CC[C@]4(C)[C@H]3CC[C@@]21C,79.6%
13,O=C(Cn1cc(-c2ccccc2)nn1)Nc1nc(-c2ccc(Cl)cc2)cs1,89.7%
14,CN(C)CCCOc1ccc2c(c1)CN(C(=O)c1cc(C(=O)N3Cc4cccc(F)c4C3)ccc1O)C2,107%
15,Oc1c(Cl)cc(Cl)c2ccc(CN3CCCCC3)nc12,32.9%
16,COc1ccc(/C=C(\C#N)C(=O)N2c3ccccc3Sc3ccc(SC)cc32)cc1F,93.5%
17,Cn1cc(-c2nc(N)nnc2-c2c[nH]c3ccc(Br)cc23)c2cc(Br)ccc21,3.35% (active)
18,CN1CCN(Cc2ccc(NC(=O)c3cncc(C#Cc4cnc5ccc(O[C@H]6CCOC6)nn45)c3)cc2C(F)(F)F)CC1,-41.2% (active)

row,SMILES,growth
1,CCN1C/C(=N\S(=O)(=O)c2ccccc2)N(CC)C1=S,100%
2,Cc1ccc(NC(=O)c2cc(/C=C/C(=O)NO)cc(C(F)(F)F)c2)cc1Nc1nccc(-c2cccnc2)n1,0.414% (active)
3,Cn1cc(CNc2nc3ccc(OC/C(=C/F)CN)cc3o2)ccc1=O,101%
4,Cc1cc2nc(C(Cl)Cl)nc(-c3ccco3)n2n1,-4.98% (active)
5,Cn1cc(-c2nn3cc(-c4ccncc4)nc3s2)c2cc(Br)ccc21,17.3%
6,COC(=O)C[Se]C(=O)Cc1c(C)n(C(=O)c2ccc(Cl)cc2)c2ccc(OC)cc12,-20.9% (active)
7,CCCCCc1ccc(S(=O)(=O)Nc2cc(-c3csc(N)n3)ccc2OC)cc1,60.8%
8,CN(c1ccc(Cl)cc1)S(=O)(=O)c1ccc(-c2cnc(C3CC3)o2)cc1,-15.9% (active)
9,N#Cc1c(-c2cccs2)cc(-c2cnccn2)nc1SCC(=O)c1ccc(F)cc1,131%
10,O=C(CN1CCN(c2cc(=O)[nH]c3ccc(F)cc23)CC1)N(c1ccccc1)c1ccccc1,106%
11,O=C(NNc1nc2cc(F)c(F)cc2n2cccc12)c1cnccn1,3.67% (active)
12,COc1cc2oc(-c3cccc(N)c3)cc(=O)c2c(OC)c1OC,96.8%
13,CN1CCN(c2ccc(Nc3nc(NCCNS(=O)(=O)c4ccccc4)c4sccc4n3)cc2)CC1,103%
14,COc1ccc2c(c1)c(-c1nn3cc(-c4ccncc4)nc3s1)cn2C,-25.5% (active)
15,NC(N)=Nc1ccc(Oc2cccc(Oc3ccc(Cl)c(C(F)(F)F)c3)c2)cn1,-69% (active)
16,CC1(C)CC[C@]2(C(=O)N3CCCNCC3)CC[C@]3(C)C(=CC[C@@H]4[C@@]5(C)CCC(=O)C(C)(C)[C@@H]5CC[C@]43C)[C@H]2C1,104%
17,CC(Nc1ncnc2ccc(-c3cnc(N)nc3)cc12)c1ccccc1 (stereo unspecified),35.3%
18,CC[C@]12CC(C(=O)OC)=C3Nc4ccccc4[C@@]34CCN(C14)[C@@H]1c3cc4c(cc3O[C@@H]1[C@H]2O)NC1=C(C(=O)OC)C[C@@]2(CC)C3N(CC[C@@]143)C[C@H]1O[C@H]12 (stereo partly specified),-1.14% (active)

# Source: PubChem BioAssay (NCI)
